Reference: PubChem BioAssay AID1159580 (chemical genetic matrix, 2015)
Where “and” joins values, the source holds several entries; their conditions need not be identical. Equal entries are not always repeated. About 2,000 (36%) of roughly 5,500 compounds were called active. Roughly 18% stayed inconclusive and do not appear here. No stated cut-off is given here; in the data, active means normalized growth mostly below about 0.91 (no sharp cut-off); inconclusive means no clear call, values can overlap the other calls; inactive means mostly above about 0.92. This is one part of the list.

Test: chemical genetic growth profiling, strain panel (AID 1159580);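 further: tested at 20 µM; growth read once vehicle control cultures reached saturation at 30 °C; 1 = growth at the plate median or of vehicle wells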
Details: S. cerevisiae deletion strains, growth OD

Measured: normalized growth

CC[C@@]1(O)C[C@H](O[C@H]2C[C@H](N(C)C)[C@H](O)[C@H](C)O2)c2c(cc3c(c2O)C(=O)c2c(O)cccc2C3=O)[C@H]1C(=O)OC
0.899 (active) and 0.963 (inactive): locus YHR030C, strain SLT2, stronger effect = lower value
active: locus YAL021C, strain ccr4, stronger effect = lower value 0.653 | locus YAL026C, strain drs2, stronger effect = lower value 0.883 | locus YAL030W, strain snc1, stronger effect = lower value 0.907 | locus YBL061C, strain skt5, stronger effect = lower value 0.891 | locus YBR009C, strain hhf1, stronger effect = lower value 0.783 | locus YBR023C, strain chs3, stronger effect = lower value 0.899 | locus YBR231C, strain swc5, stronger effect = lower value 0.823 | locus YCL011C, strain gbp2, stronger effect = lower value 0.867 | locus YCL016C, strain dcc1, stronger effect = lower value 0.704 | locus YCL029C, strain bik1, stronger effect = lower value 0.854 | locus YDL035C, strain GPR1, stronger effect = lower value 0.797 | locus YDL074C, strain BRE1, stronger effect = lower value 0.765 | locus YDL101C, strain DUN1, stronger effect = lower value 0.786 | locus YDL185W, strain tfp1, stronger effect = lower value 0.853 | locus YDL192W, strain arf1, stronger effect = lower value 0.666 | locus YDR101C, strain arx1, stronger effect = lower value 0.8 | locus YDR137W, strain rgp1, stronger effect = lower value 0.631 | locus YDR159W, strain sac3, stronger effect = lower value 0.73 | locus YDR162C, strain NBP2, stronger effect = lower value 0.595 | locus YDR195W, strain ref2 1.73 [resistant] | locus YDR318W, strain mcm21, stronger effect = lower value 0.866 | locus YDR335W, strain msn5, stronger effect = lower value 0.908 | locus YDR388W, stronger effect = lower value 0.847 | locus YDR392W, strain spt3, stronger effect = lower value 0.676 | locus YDR502C, strain sam2, stronger effect = lower value 0.812 | locus YEL061C, strain CIN8, stronger effect = lower value 0.879 | locus YER015W, strain faa2, stronger effect = lower value 0.869 | locus YER167W, strain BCK2, stronger effect = lower value 0.884 | locus YFR010W, strain ubp6, stronger effect = lower value 0.887 | locus YGL086W, strain mad1, stronger effect = lower value 0.816 | locus YGL240W, strain doc1, stronger effect = lower value 0.788 | locus YGL248W, strain PDE1, stronger effect = lower value 0.88 | locus YGL253W, strain hxk2, stronger effect = lower value 0.792 | locus YGR135W, strain pre9, stronger effect = lower value 0.875 | locus YHR027C, strain rpn1, stronger effect = lower value 0.785 | locus YHR079C, strain IRE1 (second series), stronger effect = lower value 0.89 | locus YHR094C, strain hxt1, stronger effect = lower value 0.92 | locus YHR129C, strain ARP1, stronger effect = lower value 0.886 | locus YHR200W, strain rpn10, stronger effect = lower value 0.788 | locus YIL066C, strain RNR3, stronger effect = lower value 0.79 | locus YIL073C, strain SPO22, stronger effect = lower value 0.538 | locus YIL125W, strain kgd1, stronger effect = lower value 0.918 | locus YIR030C, strain dcg1, stronger effect = lower value 0.871 | locus YJL092W, strain hpr5, stronger effect = lower value 0.804 | locus YJL095W, strain BCK1 (second series), stronger effect = lower value 0.886 | locus YJL115W, strain asf1, stronger effect = lower value 0.507 | locus YJL134W, strain LCB3, stronger effect = lower value 0.924 | locus YJL164C, strain tpk1, stronger effect = lower value 0.867 | locus YJL166W, strain qcr8, stronger effect = lower value 0.85 | locus YJL168C, strain set2, stronger effect = lower value 0.863 | locus YJR043C, strain POL32, stronger effect = lower value 0.722
inactive: locus YBR021W, strain FUR4, stronger effect = lower value 1.06 | locus YBR171W, strain sec66, stronger effect = lower value 0.994 | locus YBR229C, strain ROT2, stronger effect = lower value 0.942 | locus YBR279W, strain paf1, stronger effect = lower value 0.94 | locus YCL069W, strain vba3, stronger effect = lower value 0.972 | locus YCR088W, strain abp1, stronger effect = lower value 0.946 | locus YDL005C, strain med2, stronger effect = lower value 0.967 | locus YDL040C, strain nat1, stronger effect = lower value 0.955 | locus YDR001C, strain nth1, stronger effect = lower value 0.944 | locus YDR069C, strain doa4, stronger effect = lower value 0.908 | locus YDR150W, strain NUM1, stronger effect = lower value 0.945 | locus YDR297W, strain sur2, stronger effect = lower value 0.928 | locus YDR334W, strain swr1, stronger effect = lower value 0.959 | locus YEL003W, strain gim4, stronger effect = lower value 0.924 | locus YEL037C, strain rad23, stronger effect = lower value 0.944 | locus YEL061C, strain CIN8 (second series), stronger effect = lower value 0.949 | locus YER016W, strain bim1, stronger effect = lower value 0.925 | locus YER110C, stronger effect = lower value 0.921 | locus YER111C, strain swi4, stronger effect = lower value 0.989 | locus YER155C, strain BEM2 (second series), stronger effect = lower value 0.931 | locus YER155C, strain BEM2, stronger effect = lower value 0.944 | locus YGL078C, strain dbp3, stronger effect = lower value 0.928 | locus YGL167C, strain pmr1, stronger effect = lower value 0.963 | locus YGL173C, strain kem1, stronger effect = lower value 0.913 | locus YGL227W, strain vid30, stronger effect = lower value 0.959 | locus YGR078C, strain PAC10, stronger effect = lower value 0.905 | locus YGR252W, strain gcn5, stronger effect = lower value 1.06 | locus YHR013C, strain ard1, stronger effect = lower value 1.01 | locus YHR079C, strain IRE1, stronger effect = lower value 0.981 | locus YHR142W, strain chs7, stronger effect = lower value 0.882 | locus YJL129C, strain trk1, stronger effect = lower value 1.08 | locus YJL154C, strain vps35, stronger effect = lower value 0.95 | locus YJL187C, strain SWE1 (second series), stronger effect = lower value 0.871 | locus YJR066W, strain TOR1, stronger effect = lower value 0.879 | locus YKL009W, strain mrt4, stronger effect = lower value 0.897
0.776 (active) and 0.954 (inactive): locus YJL095W, strain BCK1, stronger effect = lower value
